In PubChem BioAssay (NCI):
This is part of a sample that, as a whole, favours compounds with a hit. Of some 83,000 tested, about 20% had one in any assay.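 Method: cells in 96-well plates; compound added at one concentration; 48 h incubation; percent growth measured; values under 10 scored active.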 Values without a mark were called inactive. Calls of active or inactive are those of the source.

Test system: HL-60(TB) leukemia
Experiment: NCI-60 one-dose screen, 48 h (100 = growth as untreated, 0 = no growth, -100 = all killed)
Conditions: 10 µM unless noted

| SMILES | growth |
| --- | --- |
| NS(=O)(=O)c1ccc(-c2cc(-c3nnc(SCC(=O)Nc4ccc(C(=O)/C=C/c5ccc(Cl)cc5)cc4)n3-c3ccccc3)c3ccccc3n2)cc1 | 92.2% |
| O=C(Nc1ccccn1)[C@H](O)[C@@H](O)C(=O)N1CCOCC1 | 116% |
| CCCCn1sc(=O)n(Cc2ccc(CNC(=O)OCc3ccc4c(Cl)cc(Cl)c(O)c4n3)cc2)c1=O | 67.9% |
| c1cc(NCCc2ccncc2)nc(-n2cnc3ccccc32)c1 | 67.7% |
| COc1ccc(C2=Nc3c(N)ncnc3NC(c3ccc4c(c3)OCO4)C2)cc1 (configuration not stated) | 124% |
| CC(C)(C)c1nn(-c2ccccc2)c2c1CC1(CN2Cc2ccc(Cl)cc2)C(=O)c2ccccc2C1=O | 90.8% |
| CC(C)(C)[Si](C)(C)OC1[C@@H](CNC(=O)NC(=O)NC(N)=O)O[C@@H](n2cnc3c(NC(=O)Nc4ccccc4)ncnc32)[C@H]1O[Si](C)(C)C(C)(C)C (some centres not stated) | 86.3% |
| COc1ccc(Sc2[nH]c(C(C)=O)c3ccccc23)cc1 | 23.3% |
| COc1cc2ncnc(Nc3ccc(F)c(Cl)c3)c2cc1NC(=O)/C=C/CN1CCCCC1 | -50.2% (active) |
| C=C1C(=O)O[C@H]2[C@H]1CC/C(COC(=O)/C=C/c1cccnc1)=C\CC[C@@]1(C)O[C@@H]21 | -28% (active) |
| OC(Cc1cc(CC(O)(C(F)(F)F)C(F)(F)F)nc(CC(O)(C(F)(F)F)C(F)(F)F)c1)(C(F)(F)F)C(F)(F)F | -24.5% (active) |
| c1ccc(C2CCCCC2)c(OCCCCCN2CCNCC2)c1 | 28.2% |
